Values joined by “and” are separate entries in the source; they are usually repeats but may differ in a detail not shown here. Identical values can stand only once. Inconclusive results are not listed. Some structures have more than one record in an assay (separate samples or runs), and their calls can disagree. Active and inactive are the calls of the source. Unless noted, the call rests on the fitted dose curve; in most records, active means well fitted curve in the direction sought with a large enough effect; inconclusive means small, poorly fitted or top-dose-only effect, or another doubt; inactive means no such curve, though single readings can be large; an effect the other way counts as inactive or inconclusive.

The nature of assay [1]: Primary qHTS for small molecule stabilizers of the endoplasmic reticulum resident proteome: Secreted ER Calcium Modulated Protein (SERCaMP) assay (AID 1508630). The procedure, abridged:
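The SH-SY5Y reporter protocol was run at 3 concentrations up to 38.3 uM (primary) or 11 concentrations (follow-up): 16 h compound, 100 nM thapsigargin for 4 h, then extracellular luciferase luminescence.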

In assay [2] the target is Cytochrome P450 2D6 (Homo sapiens) (UniProt P10635). The experiment in a line: Cytochrome P450 family 2 subfamily D member 6 (CYP2D6) small molecule antagonists: luciferase biochemical (cell-free) qHTS assay (AID 1645840; active means well fitted curve in the direction sought with a large enough effect in the repeat runs; an effect the other way counts as inactive or inconclusive; further: nearly all actives have a fitted effect of over 55% in size; further: potency means the concentration at half of the fitted maximal effect). The procedure, abridged:
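P450-Glo CYP2D6 system: proluciferin substrate converted by enzyme to luciferin, read by luminescence proportional to activity. Enzyme-substrate mix with compound 10 min at room temperature, then NADPH regeneration 1 h before detection reagent.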

Another assay addresses Papain (Carica papaya) (UniProt P00784). The experiment in a line: Primary qHTS assay for inhibitors of the protease papain (AID 1645873).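 Further: papain turnover of Z-FR-AMC read as the AMC fluorescence gain over 10 min; series mostly up to about 50 µM.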
Assay [3] in a line: Primary qHTS for inhibitors of nuclear receptor binding SET domain protein 2 (NSD2) in an isogenic RCH-ACV NSD2 p.E1099K mutant (9B) (AID 1645876). Further: nearly all actives have a fitted effect of over 70% in size. Further: potency means the concentration at half of the fitted maximal effect.
Assay [4] concerns the target N-terminal Xaa-Pro-Lys N-methyltransferase 1 (Homo sapiens) (UniProt Q9BV86). The experiment in a line: Confirmatory qHTS for Inhibitors of N-terminal methyltransferase 1 (NTMT1): MTaseGlo Assay (AID 1645874). Further: potency means the concentration at half of the fitted maximal effect; nearly all actives have a fitted effect of over 65% in size. The method, boiled down:
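Room-temperature NTMT1 reaction, 30 min, with 100 uM SAM and 1 uM SPKRIA substrate; enzyme 125 nM. Read-out: MTase-Glo luminescence, normalized to no-enzyme and DMSO controls.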

The target in assay [5] is Cytochrome P450 2C9 (Homo sapiens) (UniProt P11712). Nature of the assay: Cytochrome P450 family 2 subfamily C member 9 (CYP2C9) small molecule antagonists: luciferase biochemical (cell-free) qHTS assay (AID 1645842; active means well fitted curve in the direction sought with a large enough effect in the repeat runs; an effect the other way counts as inactive or inconclusive; further: nearly all actives have a fitted effect of over 55% in size; further: potency means the concentration at half of the fitted maximal effect). The method, boiled down: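 P450-Glo CYP2C9 system: proluciferin substrate with enzyme in mix containing 0.4% BSA, 10 min at room temperature, then NADPH regeneration solution added and incubated 1 h at 37C. Detection reagent stopped reaction; luminescence read after 20 min as RLU.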
Sequence of Cytochrome P450 2C9 (Homo sapiens) (P11712 whole entry, looked up): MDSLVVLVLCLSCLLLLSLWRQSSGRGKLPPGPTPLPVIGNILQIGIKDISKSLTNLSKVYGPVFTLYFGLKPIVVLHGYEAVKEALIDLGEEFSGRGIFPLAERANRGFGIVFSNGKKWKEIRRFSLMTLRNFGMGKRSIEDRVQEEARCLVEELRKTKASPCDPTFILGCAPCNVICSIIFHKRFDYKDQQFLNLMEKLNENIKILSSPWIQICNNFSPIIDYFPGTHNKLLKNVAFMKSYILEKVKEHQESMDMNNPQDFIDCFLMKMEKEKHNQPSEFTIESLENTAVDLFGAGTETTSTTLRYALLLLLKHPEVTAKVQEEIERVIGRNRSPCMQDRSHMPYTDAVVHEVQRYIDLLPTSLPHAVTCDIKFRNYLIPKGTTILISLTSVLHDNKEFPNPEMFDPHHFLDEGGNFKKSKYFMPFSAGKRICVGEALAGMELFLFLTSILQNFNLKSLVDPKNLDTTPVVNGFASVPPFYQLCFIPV

The target of assay [6] is Cytochrome P450 3A4 (Homo sapiens) (UniProt P08684). The experiment in a line: Cytochrome P450 family 3 subfamily A member 4 (CYP3A4) small molecule antagonists: luciferase qHTS assay (AID 1645841; active means well fitted curve in the direction sought with a large enough effect in the repeat runs; an effect the other way counts as inactive or inconclusive; further: nearly all actives have a fitted effect of over 45% in size). The procedure, abridged: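 P450-Glo CYP3A4 enzyme with proluciferin substrate was preincubated with DMSO-dissolved compounds for 10 min at room temperature. NADPH regeneration solution started a 1 h reaction. Detection reagent stopped it, and luminescence was read after 20 min.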
Sequence of Cytochrome P450 3A4 (Homo sapiens) (P08684 whole entry, looked up): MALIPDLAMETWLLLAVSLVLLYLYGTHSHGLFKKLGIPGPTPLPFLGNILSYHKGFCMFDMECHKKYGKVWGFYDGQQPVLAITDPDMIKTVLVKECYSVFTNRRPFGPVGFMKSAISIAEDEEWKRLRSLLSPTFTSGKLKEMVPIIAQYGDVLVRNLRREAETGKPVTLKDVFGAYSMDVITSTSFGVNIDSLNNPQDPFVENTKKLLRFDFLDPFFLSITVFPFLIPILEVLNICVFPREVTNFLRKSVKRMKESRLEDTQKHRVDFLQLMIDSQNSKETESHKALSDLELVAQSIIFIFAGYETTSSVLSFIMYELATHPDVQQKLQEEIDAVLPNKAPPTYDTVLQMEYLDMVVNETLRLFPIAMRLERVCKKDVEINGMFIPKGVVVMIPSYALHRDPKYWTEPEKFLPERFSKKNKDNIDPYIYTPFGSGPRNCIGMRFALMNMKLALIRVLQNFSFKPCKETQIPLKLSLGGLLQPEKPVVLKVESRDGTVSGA

Assay [7] is described as follows: A High-Content qHTS Against Drug Library for the Identification of Small Molecules that Inhibit DYT1 Early Onset Primary Dystonia-Associated Cell Pathology (AID 1645839; calls by dose curve; further: series mostly up to about 46 µM). The method, boiled down: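 Induced EGFP-delE TorsinA cells are imaged after 48 h of compound treatment. Punctate fusion-protein distribution gives the %pathology value, while nuclei counts flag toxicity. Wild-type EGFP-hTOR1A cells define the normal pattern.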

Sequence of Papain (Carica papaya) (P00784 whole entry, looked up, the tested form may be a part): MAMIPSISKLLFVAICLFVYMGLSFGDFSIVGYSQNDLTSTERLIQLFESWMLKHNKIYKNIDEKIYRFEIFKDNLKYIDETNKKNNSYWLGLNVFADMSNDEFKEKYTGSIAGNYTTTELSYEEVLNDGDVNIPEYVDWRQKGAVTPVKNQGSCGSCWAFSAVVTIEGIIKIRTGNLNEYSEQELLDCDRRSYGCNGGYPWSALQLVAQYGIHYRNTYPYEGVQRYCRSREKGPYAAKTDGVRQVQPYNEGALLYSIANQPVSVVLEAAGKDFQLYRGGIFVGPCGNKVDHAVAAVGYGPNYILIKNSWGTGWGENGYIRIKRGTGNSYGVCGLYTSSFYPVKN
Sequence of Cytochrome P450 2D6 (Homo sapiens) (P10635 whole entry, looked up): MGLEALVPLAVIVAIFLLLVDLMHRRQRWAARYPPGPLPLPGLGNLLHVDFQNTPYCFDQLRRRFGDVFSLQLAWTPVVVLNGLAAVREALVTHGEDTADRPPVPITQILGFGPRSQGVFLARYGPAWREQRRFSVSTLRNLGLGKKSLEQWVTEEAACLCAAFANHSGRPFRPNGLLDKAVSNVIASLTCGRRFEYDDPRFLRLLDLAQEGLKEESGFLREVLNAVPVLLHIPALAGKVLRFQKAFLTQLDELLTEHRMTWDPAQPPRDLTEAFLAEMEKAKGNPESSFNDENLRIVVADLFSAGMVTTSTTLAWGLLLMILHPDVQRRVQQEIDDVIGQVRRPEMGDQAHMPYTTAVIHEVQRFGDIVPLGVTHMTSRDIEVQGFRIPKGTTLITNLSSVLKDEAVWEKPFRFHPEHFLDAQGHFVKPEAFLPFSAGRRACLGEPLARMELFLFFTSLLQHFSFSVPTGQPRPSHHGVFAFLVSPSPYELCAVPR
Sequence of N-terminal Xaa-Pro-Lys N-methyltransferase 1 (Homo sapiens) (Q9BV86 whole entry, looked up): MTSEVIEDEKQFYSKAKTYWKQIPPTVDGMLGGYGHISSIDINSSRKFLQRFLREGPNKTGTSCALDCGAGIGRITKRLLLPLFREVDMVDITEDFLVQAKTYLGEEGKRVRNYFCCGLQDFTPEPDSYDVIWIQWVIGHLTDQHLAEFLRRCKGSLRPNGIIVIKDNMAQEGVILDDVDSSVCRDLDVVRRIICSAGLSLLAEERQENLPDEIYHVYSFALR

With `CC(=Cc1ccccc1)C=C1SC(=S)N(CC(=O)O)C1=O`, in assay [1], the Potency entry is “inactive”.

For `CC=CCC=CCCC(=O)[C@H]1O[C@@H]1C(N)=O`, the Potency entry in assay [1] is “inactive”.

With `O=c1cc(-c2ccc(O)cc2)oc2cc(O)cc(O)c12`, the Potency entry in assay [1] is “inactive”. For the same molecule, the Potency in assay [2] is 12 µM (active); in assay [3], 5.9 µM (active). The outcome with Papain (Carica papaya) was inactive.

`CC(C)(C)Cn1c(N)nc2ccc(-c3[nH]c(C(C)(C)C)nc3-c3ccc(F)cc3)nc21`: the Potency result in assay [1] is “inactive”. Also, the Potency in assay [2] was 15.1 µM (active); in assay [4], 17.8 µM (active); in assay [3], 2.9 µM (active) and 16.6 µM (active).

Consider `O=c1c(-c2ccc(O)cc2)coc2cc(OC3O[C@H](CO)[C@H](O)[C@H](O)[C@H]3O)cc(O)c12` (stereo partly specified), for which the Potency entry in assay [1] and in assay [5] was “inactive” in each case. The Potency in assay [2] was 30.1 µM (active).

Consider `CCCCCCCCCCCC1=C(O)C(=O)C=C(O)C1=O`, for which the Potency entry in assay [1], in assay [2] and in assay [3] was “inactive” each time. Also, in assay [6], the molecule was classed as inactive.

Consider `CCOC(=O)C1=C(N)Oc2ccc(Br)cc2C1C(C#N)C(=O)OCC` (stereo unspecified), for which the Potency entry in assay [1] and in assay [3] was “inactive” throughout. The Potency in assay [2] was 13.5 µM (active) and 16.9 µM (active) and 23.9 µM (active); in assay [5], 6.01 µM (active) and 12 µM (active) and 10.7 µM (active).

`COc1ccccc1N1CCN(CCCNc2cc(=O)n(C)c(=O)n2C)CC1`: the Potency entry in assay [1], in assay [7] and in assay [3] was “inactive” in each case. Besides, in the assay with Papain (Carica papaya), the molecule was classed as inactive.

As for `COc1cccc2c1CCCC2CCCN1CCN(C2CCCCC2)CC1` (stereo unspecified), the Potency entry in assay [1] and in assay [5] was “inactive” throughout. Besides, the Potency was 2.13 µM (active) in assay [2] and 20.9 µM (active) in assay [3]. Moreover, the call in assay [6] was inactive.

With `CC1(C)Cc2c(sc(NC(=S)NC(=O)c3ccccc3)c2C(=O)O)CO1`, the Potency result in assay [1], in assay [2] and in assay [3] was “inactive” each time. In assay [5], the Potency is 19 µM (active).

As to `CC(C)(C)c1cc(C(=O)O)c(NC(=O)Nc2ccc3[nH]ncc3c2)s1`, the Potency entry in assay [1] and in assay [3] was “inactive” in each case. The Potency in assay [2] was 3.38 µM (active); in assay [5], 0.477 µM (active).

In the case of `NC(N)=Nc1nc(CSCC/C(N)=N/S(N)(=O)=O)cs1`, the Potency result in assay [1], in assay [7], in assay [5] and in assay [3] was “inactive” in each case. The outcome with Papain (Carica papaya) was inactive.

Consider `CC[C@]1(O)C[C@@H]2CN(CCc3c([nH]c4ccccc34)[C@@](C(=O)OC)(c3cc4c(cc3OC)N(C)[C@H]3[C@@](O)(C(=O)OC)[C@H](OC(C)=O)[C@]5(CC)C=CCN6CC[C@]43[C@@H]65)C2)C1`, for which the Potency result in assay [1] and in assay [7] was “inactive” throughout. Moreover, in assay [3], the Potency is 33.5 nM (active) and 84.1 nM (active) and 57.8 nM (active).

Regarding `OC[C@@H](O)[C@H](O)[C@H](O)[C@@H](O)CO`, the Potency entry in assay [1], in assay [7], in assay [2] and in assay [3] was “inactive” throughout.

With `O=c1[nH]cnc2c1ncn2[C@H]1CC[C@@H](CO)O1`, the Potency result in assay [1], in assay [7], in assay [5] and in assay [3] was “inactive” throughout. Further, the molecule was classed as inactive in assay [6].

Regarding `CN[C@@H](C)C(=O)N[C@H]1CN(C(=O)CC(C)C)CC[C@H]2CC[C@@H](C(=O)NC(c3ccccc3)c3ccccc3)N2C1=O`, the Potency entry in assay [1], in assay [2] and in assay [3] was “inactive” throughout.

Regarding `COc1ccc2c(Oc3ccc(NC(=O)c4c(C)n(CC(C)(C)O)n(-c5ccccc5)c4=O)cc3F)ccnc2c1`, the Potency result in assay [1] and in assay [2] was “inactive” throughout. Also, the values for the Potency in assay [5] and in assay [3] were 23.9 µM (active) and 11.5 µM (active), respectively.

As for `O=C(NC1CCOCC1)c1ccc(-c2cc(-c3cn[nH]c3-c3ccccn3)ccn2)cc1`, the Potency result in assay [1], in assay [2] and in assay [3] was “inactive” each time.

In the case of `CCn1c(C(=O)N(C2CC2)C2CC2)cc2c3c(ncn3C)c(Nc3cc(C)n(C)n3)nc21`, the Potency entry in assay [1] and in assay [2] was “inactive” each time. The Potency is 7.56 µM (active) in assay [5]; 11.5 µM (active) and 16.6 µM (active) in assay [3].

Take `O=C(CCCCCCC(=O)Nc1ccccc1)NO`: the Potency entry in assay [1] and in assay [5] was “inactive” throughout. Besides, the Potency is 4.9 µM (active) in assay [2]; 94.4 nM (active) and 1.63 µM (active) and 662 nM (active) in assay [3].

With `CS(=O)c1ccc(-c2nc(-c3ccc(F)cc3)c(-c3ccncc3)[nH]2)cc1` (stereo unspecified), the Potency entry in assay [1] was “inactive”. The results for the Potency in assay [2] and in assay [3] were 6.74 µM (active) and 18.6 µM (active), respectively.

For the molecule `CC(C)(Cc1ccc2ccccc2c1)NC[C@@H](O)COc1cccc(Cl)c1C#N`, the Potency entry in assay [1] was “inactive”. Besides, the Potency in assay [2] is 0.379 µM (active); in assay [5] it was 2.68 µM (active); in assay [3], 4.68 µM (active).

On to `CC(=O)Oc1cc2c(s1)CCN(C(C(=O)C1CC1)c1ccccc1F)C2` (stereo unspecified), for which the Potency result in assay [1] and in assay [3] was “inactive” each time. In addition, the Potency in assay [2] is 11 µM (active) and 10.7 µM (active); in assay [5], 4.36 µM (active) and 4.25 µM (active).

With `Cc1ccc([C@@H]2O[C@H](CO)[C@@H](O)[C@H](O)[C@@H]2O)cc1Cc1ccc(-c2ccc(F)cc2)s1`, the Potency entry in assay [1] is “inactive”. Also, the Potency in assay [2] was 23.9 µM (active); in assay [5], 12 µM (active).

Turning to `COc1cc2ncnc(Nc3ccc(F)c(Cl)c3)c2cc1OCCCN1CCOCC1`, in assay [1], the Potency result is “inactive”. Besides, the Potency was 4.9 µM (active) in assay [2]; 7.58 µM (active) in assay [4]; 23.7 µM (active) and 20.6 µM (active) and inactive in assay [3].

The record behind these values is PubChem BioAssay (NCATS).
